Source: PubChem
Most compounds without a hit are left out; they make up all but 6.1% or so of the library.
HepG2 tox – counter-screen for TGF-b inhibitors: cytotoxicity in HepG2 cells; 410,000 compounds, 0.76% hits; HepG2 CAGA-GFP viability, ATP luminescence, 18 h; AID 588856; Potency, µM (series often up to 46.1 µM), inactives show at the top dose activity change, negative = cytotoxicity, most hits filed as cytotoxic
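HepG2 CAGA-GFP cells (1000/well, DMEM with 1% FBS) received compound, then TGF-beta at 500 pg/mL final, and were incubated 18 hours at 37 degrees C. Viability was read by CellTiter-Glo luminescence. Media-only wells were set as complete cell-killing and DMSO as no toxicity.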
ATXN viability – viability counter-screen for ATXN expression inhibitors; S2 cells (HEK-293 line with an ATXN2-luciferase reporter) viability, CellTiter-Fluor protease fluorescence, 24 h; Potency, µM (top dose mostly 56.7 µM), hits mostly cytotoxic; 400,000 compounds, 0.49% hits; AID 651635; further: nearly all actives have a fitted effect of over 40% in size
TGFb SMAD3 inh – TGF-b pathway inhibition; HepG2 CAGA-GFP TGF-b/SMAD3 reporter, GFP fluorescence, 18 h; TGF-beta stimulated, 500 pg/mL final; Potency, µM (highest dose often 46.1 µM), for inactives: top-dose activity, negative = inhibition, hits mostly inhibitors; 410,000 compounds, 1.2% hits; further: on the % scale 0 is the no-effect control and ±100 the full control effect; nearly all actives have a fitted effect of over 65% in size
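Cell-based qHTS in HEPG2 carrying a CAGA-GFP Smad reporter; compounds added before 500 pg/mL final TGF-beta, 18 h incubation at 37 degrees C, GFP fluorescence quantified per cell by imaging cytometry.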
RORg inh – blocks mouse ROR gamma transcriptional activity; Potency, µM (highest dose often 53.6 µM), inactives show at the highest dose activity change, negative = inhibition, hits mostly inhibitors; 310,000 compounds, 5.4% hits; Drosophila S2 Gal4-RORgamma UAS-luciferase reporter, 20 h; P51450; further: on the % scale 0 is the no-effect control and ±100 the full control effect; nearly all actives have a fitted effect of over 60% in size
Target sequence (P51450 whole entry, looked up, the tested form may be a part): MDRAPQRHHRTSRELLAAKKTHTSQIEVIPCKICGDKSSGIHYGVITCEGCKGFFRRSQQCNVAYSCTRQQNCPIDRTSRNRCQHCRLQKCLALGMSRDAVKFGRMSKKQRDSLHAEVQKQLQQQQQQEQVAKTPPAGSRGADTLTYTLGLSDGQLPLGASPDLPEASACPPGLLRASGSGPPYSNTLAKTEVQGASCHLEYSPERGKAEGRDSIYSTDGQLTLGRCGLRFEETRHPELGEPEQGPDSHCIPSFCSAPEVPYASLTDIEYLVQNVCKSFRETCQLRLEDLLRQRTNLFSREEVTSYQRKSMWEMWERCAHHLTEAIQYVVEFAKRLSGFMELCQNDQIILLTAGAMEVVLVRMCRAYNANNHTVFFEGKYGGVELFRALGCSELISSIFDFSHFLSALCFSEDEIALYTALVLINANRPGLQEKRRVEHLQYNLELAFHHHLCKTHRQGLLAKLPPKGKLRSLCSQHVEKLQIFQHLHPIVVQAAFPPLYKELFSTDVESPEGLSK
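Luciferase reporter read in Schneider cells carrying Gal4-RORγ (mouse) and UAS-Photinus luciferase; cells given compound 1 h before 700 uM copper sulfate induction, then incubated 20 h at ambient temperature.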
ATXN2 expr inh – inhibitors of ATXN2 expression; AID 1745845; Potency, µM (series often up to 57 µM), inactives show at the highest dose activity change, negative = inhibition, actives largely listed as inhibitors; HEK-293 ATXN2-luciferase reporter, luminescence, 24 h; 360,000 compounds, 0.72% hits; further: on the % scale 0 is the no-effect control and ±100 the full control effect; nearly all actives have a fitted effect of over 55% in size
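qHTS (up to 57 uM final) was run with 24 h compound exposure of reporter cells at 37 °C. Each well was multiplexed: SteadyGlo luminescence measured ATXN2-luciferase expression after a fluorogenic Gly-Phe-AFC viability readout (25 uM final).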
VP16 counter – Gal4-VP16 reporter inhibition counter-screen; 310,000 compounds, 3.5% hits; Drosophila S2 Gal4-VP16 UAS-luciferase, luminescence, 20 h; AID 2546; Potency, µM (series often up to 53.6 µM), without a hit: at the highest dose activity, negative = inhibition, actives largely listed as inhibitors;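 further: Gal4-VP16 expression switched on by copper sulfate through the metallothionein promoter; on the % scale 0 is the no-effect control and ±100 the full control effect; nearly all actives have a fitted effect of over 50% in size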
* = called active by the depositor; i = inactive; ? = inconclusive; nt = not tested or not shown; ! = not confirmed by another sample. The call rests on the fitted dose curve; in most records, active means well fitted curve in the direction sought with a large enough effect; inconclusive means small, poorly fitted or top-dose-only effect, or another doubt; inactive means no such curve, though single readings can be large; an effect the other way counts as inactive or inconclusive. Potency means the concentration at half of the fitted maximal effect.

SMILES	HepG2 tox	ATXN viability	TGFb SMAD3 inh	RORg inh	ATXN2 expr inh	VP16 counter
COc1ccc(C(N)c2csc(Nc3nncc4ccccc34)n2)cc1 (stereo not given)	-66%	?	13µM*	nt	-32%	nt
COc1ccc(NC(=O)C/C(C)=N/NC(=O)c2cccs2)c([N+](=O)[O-])c1	-21%	i	-13%	20µM*	36%	18µM*
Cc1cccc(-n2c(O)c(C=Nc3ccccc3O)c3ccccc3c2=O)n1	-4%	?	-26%	13%	19%	-25%
Cc1sc2ncnc(Sc3nnnn3-c3ccccc3)c2c1C	10µM*!	32µM*	13µM*!	-102%	16µM*	?
COc1ccc(C(=O)NC(=S)Nc2ccc([N+](=O)[O-])cc2C)cc1OC	-46%	?	3%	16µM*	-27%	?
O=C(NC(=S)NCCc1ccccn1)c1ccccc1	-21%	i	1%	13µM*	5%	-66%
FC(F)(F)Oc1ccccc1C(c1nnnn1Cc1ccccc1)N1CCN(C/C=C/c2ccccc2)CC1 (stereo not given)	-40%	i	?	nt	-16%	nt
Clc1cccc(Cc2c(-c3ccco3)nc3c4ccccc4ccn23)c1	nt	?	nt	nt	61%	nt
Cc1c(N)cccc1-c1nc2ccccc2[nH]1	-17%	i	3%	11µM*	19%	?
O=C(CN1C(=O)c2ccccc2Sc2ccc(C(=O)N3CCOCC3)cc21)Nc1ccc(Cl)cc1F	-9%	nt	-19%	nt	nt	nt
CNC(=O)c1[nH]cnc1C(=O)Nc1cccc(Cl)c1	-15%	i	?	nt	12%	nt
Cc1cc(C2=NNC(=NC3CC3)SC2)c(C)n1-c1ccccc1F	-48%	i	?	1.1µM*	0.28µM*	0.71µM*
CCC1(CC)Cc2ccccc2-c2nc(CN3CCOCC3)[nH]c(=O)c21	3%	i	-6%	-24%	-15%	-15%
COc1ccc(-c2cc(=Nc3c(C)n(C)n(-c4ccccc4)c3=O)c3ccccc3o2)cc1	-27%	i	-11%	3%	3%	-8%
CC(C)(C)c1ccc(Oc2ccc(N)cn2)cc1	4%	i	?	-7%	9.5µM*	-25%
O=C(N/N=C/c1ccc(Br)cc1)c1ccc(Br)o1	8%	i	8%	-4%	40%	16%
O=C(CSc1nc2ccccc2s1)N/N=C/c1ccco1	-24%	i	-26%	-35%	8%	24%
CCc1ccc(NC(=S)N(CCN2CCOCC2)Cc2ccccc2F)cc1	-7%	i	3%	14µM*	nt	?
O=C(NC(=S)Nc1ccccc1[N+](=O)[O-])c1cncc(Br)c1	2%	i	-15%	7.1µM*	nt	5.6µM*
CC(=O)C1=C(c2ccc(Cl)c(Cl)c2)N(C(C)=O)n2c(C)nnc2S1	7.9µM*	?	?	nt	28µM*	nt
O=C(O)CCSc1nnc(-c2ccc3c(c2)OCO3)o1	1%	i	4%	2.8µM*	?	4µM*
CCn1c(C)cs/c1=N\C(=S)Nc1ccccc1C	-10%	i	2%	2.2µM*	8%	5.6µM*
CN(C)c1ccc(/C=C/c2ccnc3c(N)cccc23)cc1	-54%	nt	1%	nt	nt	nt
COc1ccc2c(c1)CC(NC(=O)Nc1cc(Cl)ccc1OC)CO2 (stereo not given)	-20%	nt	-29%	nt	nt	nt
N#CC1=C(S)N(c2ccccc2)C(c2ccco2)NC1=O (stereo not given)	9%	?	-1%	25%	-32%	-4%
SMILES	HepG2 tox	ATXN viability	TGFb SMAD3 inh	RORg inh	ATXN2 expr inh	VP16 counter
O=C(c1ccccc1Br)N1CCN(c2ccccn2)CC1	10%	i	34%	8%	24%	3%
COc1ccc(C(=O)NC(=S)Nc2ccccc2[N+](=O)[O-])cc1OC	1%	i	-5%	7.1µM*	-37%	17%
O=C(c1ccc(Cl)cc1)n1nc(-c2ccco2)nc1NCc1cccs1	-37%	i	-3%	nt	0%	nt
CCC(=O)Nc1ccc(-c2cc(-c3ccccc3)nc(-c3ccc(NC(=O)CC)cc3)n2)cc1	-54%	i	?	8.9µM*	-25%	7.1µM*
Cc1ccccc1-c1nnc(CN2CCN(c3cc(Cl)ccc3C)CC2)o1	-18%	?	?	nt	-28%	nt
Cc1oc2c(c1C(=O)c1ccc(Cl)cc1)C(=O)C(=O)c1ccccc1-2	10%	7.1µM*	-7%	5.6µM*	5.6µM*	6.3µM*
CCOC(=O)C1=NN(C(=O)c2ccc(OC)cc2)C(O)(c2ccc(Cl)cc2)C1 (stereo not given)	-7%	nt	?	10µM*	-24%	?
O=C1NC(=S)N(c2cccc(Cl)c2)C12CCCCC2	-24%	i	-25%	13µM*	1%	?
CC(C)CNC(=O)N1CCN(S(=O)(=O)c2ccc3c(ccn3C)c2)CC1	-3%	i	-5%	nt	14%	nt
C=CCc1cccc(/C=N/NC(=O)C(C)Nc2cccc(C)c2)c1O (stereo not given)	-36%	i	?	0.04µM*	-16%	2.5µM*
Cc1csc(NC(=O)c2ccccc2C(=O)O)n1	-15%	nt	-1%	12%	nt	5%
COc1ccccc1NC(=S)NCCSc1ccc(C)cc1	-8%	i	?	13µM*	5%	11µM*
COc1ccc(N2CCN(CC(=O)Nc3ncc(C)s3)CC2)cc1	0%	?	-5%	2%	nt	1%
CC(C)c1ccc(/C=C/C(=O)Nc2nncs2)cc1	-32%	i	?	13µM*	6%	-30%
CCc1nc2cc(C(=O)N(C)C3CCOC3)cc(NC(=O)c3ccccc3OC)c2n1C (stereo not given)	nt	i	nt	nt	nt	nt
CSc1cccc(NC(=S)Nc2cc(C)ccc2C)c1	5%	i	-18%	11µM*	2%	?
CC(C1CC1)N(Cc1ccccc1)C(=S)Nc1ccccc1 (stereo not given)	-14%	i	-1%	11µM*	-3%	?
COCc1nnc(NC(=O)c2ccc(S(=O)(=O)N3CCOCC3)cc2)o1	5%	i	0%	11µM*	-10%	20µM*
Cc1ccsc1/C=N/n1c(-c2ccccc2)n[nH]c1=S	-22%	i	-4%	14%	8%	-9%
Cc1nc(NC(=O)c2cc3ccccc3o2)sc1C	-24%	i	0%	10µM*	?	?
Cc1cccc(CC(=O)NCCc2csc(-c3ccc(C(F)(F)F)cc3)n2)c1	-103%	nt	0%	nt	nt	nt
O=CN1CCc2c([nH]c3ccccc23)C1c1cccc2cccnc12 (stereo not given)	nt	nt	nt	-1%	nt	5%
O=Nc1c(O)[nH]c2ccc(F)cc12	-12%	i	-9%	-19%	-2%	0%
